High-throughput results (PubChem BioAssay)
DAX1 inh-1 = inhibitors of DAX1 repression of SF-1 activated StAR promoter. inhibition, % at 6.8 µM. 370,000 tested, 1.1% active. HEK293T StAR-luciferase reporter, SF-1/DAX-1 repression relief;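 active = inhibition above the mean over all tested compounds plus 3 SD, cut at about 3.6% in these data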;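 note: 0% = DAX-1 cells with DMSO and 100% = cells lacking DAX-1 with DMSO; higher inhibition means more luminescence from relief of DAX-1 repression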
ssDAF12 agonist = activates DAF-12 receptor from parasite S. stercoralis; HEK293 ssDAF-12/GRIP1 lit1-tk-luc reporter, luminescence; % of 3 µM dafachronic acid response; activation, % at 6.8 µM; 370,000 tested, 1% active; AID 652126;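 active = activation above the mean over all tested compounds plus 3 SD, cut at about 0.9% in these data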;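 note: 0% = DMSO-only wells and 100% = 3 µM delta7-dafachronic acid wells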
SMARCA2 activ = increases SMARCA2 function in MMTV reporter cells; MG213 cells, MMTV-luciferase reporter, dexamethasone, overnight; activation, % at 9.1 µM; 370,000 tested, 1% active; AID 652017; in the data active = activation above about 7.8%;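 note: 0% = vehicle wells and 100% = reference activator wells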
DAX1 inh-2 = inhibits human nuclear receptor DAX1; P51843; HEK293 Gal4-DAX1 luciferase reporter, luminescence; inhibition, % at 6.75 µM; 340,000 tested, 0.99% active;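 active = inhibition above the mean over all tested compounds plus 3 SD, cut at about 4.2% in these data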;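 note: 0% = DAX1-transfected cells with DMSO and 100% = empty-vector control cells with DMSO; inhibition shows as a rise in luminescence from relieved DAX1 repression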
Target sequence (P51843 207-470 limits assumed): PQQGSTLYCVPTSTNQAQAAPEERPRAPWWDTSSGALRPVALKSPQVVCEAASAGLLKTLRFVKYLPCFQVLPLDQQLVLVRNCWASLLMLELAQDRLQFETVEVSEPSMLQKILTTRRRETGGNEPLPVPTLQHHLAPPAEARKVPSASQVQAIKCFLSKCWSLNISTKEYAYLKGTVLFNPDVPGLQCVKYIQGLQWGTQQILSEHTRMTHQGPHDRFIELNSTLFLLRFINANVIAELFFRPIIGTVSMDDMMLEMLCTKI
hcDAF-12 act = H. contortus DAF-12 activation, primary screen; HEK293 hcDAF-12 lit1-tk-luc reporter, luminescence; 0% DMSO, 100% Δ7-dafachronic acid; activation, % at 6.8 µM; 370,000 tested, 1.4% active; AID 652067;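 active = activation above the mean of all tested compounds plus 3 SD, cut at about 5.5% in these data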;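 note: 100% = response to 3 µM Δ7-dafachronic acid high control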
hgDAF-12 ag = activates the H. glycines DAF-12 receptor ligand-binding domain; activation, % at 6.8 µM; AID 687014; HEK293 GAL4-hgDAF12 UAS-luciferase reporter, agonist luminescence; normalized to butyrate control; 370,000 tested, 1.8% active;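 active = activation above a cutoff set at the mean of all screened compounds plus 3 SD, cut at about 10% in these data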;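 note: 0% = DMSO wells and 100% = sodium butyrate wells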
DAX1 conf = confirmation of human DAX1 (NR0B1) inhibitors. shares compounds with DAX1 inh-1. HEK293T StAR-promoter luciferase reporter, SF-1/DAX-1 repression. inhibition, % at 6.8 µM. 2,400 tested, 87% active. AID 652134;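 active = inhibition above the average of every tested compound plus 3 SD, cut at about 3.8% in these data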;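 note: 0% = DAX-1 cells with DMSO and 100% = no DAX-1 control cells with DMSO; active compounds raise luminescence by relieving repression of the StAR reporter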
SF1 mutant ctr = nonselective inhibitor or artifact in SF-1 mutant DAX1 counter-screen; shares compounds with DAX1 inh-1; HEK293 StAR-luciferase, SF-1 AF2 mutant, luminescence; inhibition, % at 6.8 µM; 2,400 tested, 78% active;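 active = inhibition above the mean of all tested compounds plus 3 SD, cut at about 3% in these data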;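 note: 0% = DAX-1 transfected cells with DMSO and 100% = cells without DAX-1 with DMSO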
* = called active by the depositor; / = not tested or not shown. Most compounds without a hit are left out; they make up all but 4.8% or so of the library.

SMILES | DAX1 inh-1 | ssDAF12 agonist | SMARCA2 activ | DAX1 inh-2 | hcDAF-12 act | hgDAF-12 ag | DAX1 conf | SF1 mutant ctr
COC(=O)C1CCN(C(=O)COC(=O)/C=C/c2ccc(O)c(OC)c2)CC1 | 8.5* | 0 | 0 | 0 | 1 | -2 | 0 | -1
COc1ccc(C2=Nn3c(nnc3-c3ccccn3)SC2)cc1OC | 1 | -2 | 4 | 0 | -3 | -4 | / | /
O=C(OCC(=O)N1CCCCCC1)c1ccccc1Br | 4.5* | 0 | 3 | 2 | 5.7* | 12* | 10* | 5.3*
Cc1cc(C)cc(C(=O)Nc2ccc(N3CCCC3)cc2)c1 | 4.5* | 0 | 1 | 1 | 3 | 12* | 13* | 5.8*
COc1ccc(-c2oc(=O)c3cc(OC)c(OC)cc3c2-c2ccc3c(c2)OCO3)cc1 | 0 | -1 | 5 | 1 | -1 | 2 | / | /
Cc1c(C(=O)NCCCN2CCCCC2)oc2ccc3c(c12)C(O)CC1(CCCCC1)O3 (stereo not drawn) | 5.7* | -1 | 0 | 0 | -1 | 0 | 1 | -1
O=c1c2ccccc2n(Cc2ccno2)n1[C@@H](Cc1ccccc1)Cn1cc(-c2ccc(-c3ccccc3)cc2)nn1 | -1 | -1 | -6 | / | -3 | -5 | / | /
Cc1ccc(S(=O)(=O)Oc2cccc([N+](=O)[O-])c2)cc1 | -1 | -1 | 1 | 0 | 0 | -1 | / | /
O=C(c1ccc(-c2ccccc2Cl)o1)N1CCN(S(=O)(=O)c2cccs2)CC1 | 2 | -1 | -1 | -1 | -1 | 3 | / | /
N#Cc1cc2c(nc1SCC(N)=O)CCCCC2 | 4.8* | 0 | 7 | 1 | 3 | 5 | 7.3* | 4.5*
COc1cc2ccccc2cc1C(=O)Nc1cc(C)ccn1 | 5.3* | 0 | 5 | 0 | 6.4* | 12* | 4.2* | 2
O=C(Nc1ccc(F)cc1F)c1ccc2c(=O)n3c(nc2c1)CCC3 | 11* | 0 | 5 | 0 | 3 | 13* | 7.9* | 6.5*
O=C(N/N=C\c1ccoc1)c1ccco1 | 6.6* | -1 | 2 | 2 | 4 | 8 | 2 | 2
CCN=C(NCC)SC1CC(=O)N(CCc2ccccc2)C1=O (stereo not drawn) | 0 | -1 | -2 | / | -2 | 1 | / | /
Cc1c(C(=O)OCC(=O)NCc2ccco2)oc2ccccc12 | 4.5* | -1 | -2 | 1 | -2 | 2 | 1 | 1
CC(=O)Nc1ccc(S(=O)(=O)N(C)CC(=O)OC(C)C(=O)N(C)C2CCCCC2)cc1 (stereo not drawn) | 1 | -1 | -2 | -1 | -2 | 2 | / | /
O=C(CCNS(=O)(=O)c1ccccc1)OCC(=O)c1ccc(Cl)cc1 | 1 | -1 | -1 | 1 | 0 | 0 | / | /
O=C(O)Cn1nc(-c2ccccc2)cc1-c1ccccc1 | 0 | -1 | 4 | 3 | 3 | 2 | / | /
Cc1cccc(C(=O)N[C@H](C(=O)Nc2ccc3c(c2)OCO3)C(C)C)c1 | 0 | -1 | -3 | -1 | 0 | -3 | / | /
Cc1c(C(=O)N2CCCC2)oc2ccc(Br)cc12 | 0 | -1 | 1 | 0 | 2 | 3 | / | /
CCCCCC(=O)N1C[C@H](n2cc(COC(=O)c3ccccc3)nn2)[C@@H](O)C[C@@H]1c1ccc(Cl)cc1 | -1 | -1 | -4 | 1 | -1 | 0 | / | /
CCOc1ccc(OCc2ccc(C(=O)O)o2)cc1 | 1 | 0 | 6 | -4 | 3 | 10 | / | /
CCOC(=O)c1ccc(NC(=O)N2CCc3ccccc32)cc1 | 4.8* | 1 | 6 | 2 | 5 | 18* | 11* | 7.9*
COc1ccc(C=C(C#N)c2ccc(OC)cc2)cc1 | 6.7* | 0 | 4 | 4 | 3 | 17* | 9.1* | 4.0*
O=C(Nc1ccc(Br)cc1)N1CCCCCC1 | 7.2* | 0 | 4 | 1 | 1 | 7 | 4.8* | 3.3*
